We go through 29 compounds from PubChem BioAssay.

The assay can be described thus: compound effects on hepatocellular carcinoma cell viability – HepG2, calcein-AM fluorescence, 48 h, basal, profiling panel (AID 1164). Note: test concentration not given here. To be noted: higher = more signal.
Regarding `CCCCCCc1nc(C2CC2)cc2c1[Si](C(C)C)(C(C)C)OC2`, the z-score was -0.131. Regarding `COc1ccc([Si](C)(C)[C@H]2[C@H](CCO)O[C@@]3(C(=O)N(Cc4cccc(N5C(=O)COc6ccccc65)c4)c4ccccc43)[C@@H]2C)cc1`, the z-score was -4.12. In the case of `C=C(/C(=C/C[C@H](OC(=O)c1ccncc1)c1ccc(CO)o1)c1cc(C(=O)OC)ccc1OC)C(C)C` it was -1.15; in that of `COC(=O)[C@@]1(Cc2ccccc2N=[N+]=[N-])N=C(c2ccc(OCCCO)cc2)O[C@H]1c1ccccc1N=[N+]=[N-]`, -5.52.

As to `O=C1O[C@H](c2ccccc2)[C@H](c2ccccc2)N2[C@H]1[C@@H](C(=O)Nc1nc3ccccc3s1)[C@]1(C(=O)Nc3ccccc31)[C@H]2c1ccc(OCCO)cc1`, the z-score was 0.349. In the case of `C=CCC(OC(C)=O)[C@@H]1[C@@H](N(Cc2cc3ccccc3o2)C(=O)c2ccc(C)cc2)c2cc(OCCCO)ccc2N1C(=O)Cc1ccc(OC)cc1` (some centres undefined) it was 0.979. Take `C[C@@H]1ON(c2ccc(C(=O)OC(C)(C)C)cc2)[C@H](c2ccc(O)cc2)[C@H]1C(=O)N1C(=O)OC[C@H]1Cc1ccccc1`: the z-score is -4.85. For `C=CCNC(=O)[C@H]1[C@@H]2C(=O)O[C@@H](c3ccccc3)[C@@H](c3ccccc3)N2[C@@H](c2ccc(O)cc2)[C@]12C(=O)Nc1ccc(C#CC3(O)CCCCCC3)cc12`, the z-score is -1.37. The same measure for `CCCC[C@@H]1C[C@H]1[C@@H](NC(=O)Cc1ccccc1)c1ccc(-c2ccccc2)cc1`: -0.323; for `C=C(COC)/C(=C/C[C@H](OC(=O)c1ccncc1)c1ccccc1OCCO)c1cnc2ccccc2c1`: -0.693.

Turning to `[N-]=[N+]=Nc1ccccc1[C@@H]1OC(c2ccc(OCCCO)cc2)=N[C@]1(Cc1ccccc1)C(=O)NCC(O)CO` (some centres undefined), the z-score was -0.306.

For `CC(C)N1CC=CC23O[C@@H]4C=CCOC(=O)[C@@H]4[C@H]2C(=O)N(CCCO)[C@@H]3C1=O` (some centres undefined), the z-score was -1.01. The same measure for `CC(c1ccccc1)C(O)C1C=CC2C(=O)N(c3ccccc3)C(=O)C2N1Nc1ccc([N+](=O)[O-])cc1` (centres undefined): 0.204; for `CC(C)C(CO)N1C(=O)[C@@H]2C3C(=O)OCCC/C=C\[C@H]3OC23C=CCN(C(C)(C)C)C(=O)[C@@H]13` (some centres undefined): -0.972; for `COCCCNC(=O)[C@@]1(Cc2ccccc2N=[N+]=[N-])N=C(c2ccc(OCCCO)cc2)O[C@H]1c1ccccc1`: -0.412. With `CN1C(=O)C2C=CC(C(O)c3ccc(F)cc3)N(Nc3ccccc3)C2C1=O` (centres undefined), the z-score is -0.613.

For the compound `COCCOC(=O)N1C(=O)[C@@]2(c3cc(C#CC4=CCCCC4)ccc31)[C@H](c1ccc(OCCO)cc1)N1[C@H](c3ccccc3)[C@H](c3ccccc3)OC(=O)[C@H]1[C@@H]2C(=O)NC[C@H](O)c1ccccc1`, the z-score is 0.688.

`COC(=O)C1=CC(CCCO)=CC(C2CC2)N(C)C=C1C(=O)OC` (centres undefined): the z-score was 1.45. For the compound `O=C(NCC(F)(F)F)[C@@H]1c2ccccc2C(=O)N(Cc2ccc(OC(F)(F)F)cc2)[C@H]1c1ccc(CO)cc1`, the z-score is -0.27. In the case of `COc1cccc(/C=C/C=O)c1` it was 0.844; in that of `COC(=O)C(CC#Cc1ccc2c(c1)[C@]1(C(=O)N2)[C@H](c2ccccc2OCCO)N2[C@H](c3ccccc3)[C@H](c3ccccc3)OC(=O)[C@H]2[C@@H]1C(=O)NC[C@H](O)c1ccccc1)C(=O)OC`, 0.876.

Turning to `CC(C)OC(=O)C=C1C[C@@H](c2ccc(C(F)(F)F)cc2)O[C@@H](c2ccc(C(F)(F)F)cc2)O1`, the z-score was 0.114. In the case of `CN(C)C(=O)[C@@]1(Cc2ccccc2CN=[N+]=[N-])N=C(c2ccc(OCCCO)cc2)O[C@H]1c1ccccc1CN=[N+]=[N-]` it was -1.29; in that of `CCCNC(=O)[C@@]1(c2ccc([N+](=O)[O-])cc2)CC(=O)N(C2CCCCC2)[C@@H]1c1ccc(CO)cc1`, 0.196. In the case of `CC(C)N1C(=O)C[C@@](C(=O)NCCCN(C)C)(c2ccc([N+](=O)[O-])cc2)[C@H]1c1ccc(CO)cc1`, the z-score was -0.093. With `O=C1N(Cc2ccccc2)Cc2ccccc2[C@@H]2OC(c3ccc(OCCCO)cc3)=N[C@]12CCS(=O)(=O)c1ccccc1`, the z-score was 0.151. In the case of `COC(=O)[C@@]1(Cc2ccc(OC)cc2)[C@@H]2C(=CC(=O)[C@H]2CC(=O)C(=O)N(C)C)CN1C(=O)c1ccccc1` it was -1.12. In the case of `COc1ccc([Si](C)(C)[C@@H]2[C@@H](CC(=O)N3Cc4ccccc4C[C@H]3CO)O[C@]3(C(=O)N(C)c4ccccc43)[C@H]2C)cc1` it was -4.12; in that of `C=C[C@@H](COC(C)=O)N(C(=O)OC(C)(C)C)S(=O)(=O)c1ccc(Br)cc1`, 0.469.
